# Whole data set: some 110,000 compounds, median “z-score” near -0.1, cut for the highest 2% near 2. The sample as a whole holds a higher share of the highest values than the screen did. Calls of active or inactive are those of the source.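 The calls were made as follows: active = z-score in the third read window above 3 or below -3; inactive = the rest.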
# Target: Metabotropic glutamate receptor 8 (Rattus norvegicus) (UniProt P70579)
# Assay: rat mGluR8 modulators via GIRK flux, primary screen, cell-based, thallium flux, HTS (AID 488969)
# Conditions: HEK293 rat mGluR8, GIRK (G protein-gated inwardly rectifying potassium channel) thallium flux, FluoZin2; at 10 µM; stronger effect = higher value; submaximal glutamate (EC20) added with thallium
# Chain of Metabotropic glutamate receptor 8 (Rattus norvegicus) (P70579 whole entry, looked up): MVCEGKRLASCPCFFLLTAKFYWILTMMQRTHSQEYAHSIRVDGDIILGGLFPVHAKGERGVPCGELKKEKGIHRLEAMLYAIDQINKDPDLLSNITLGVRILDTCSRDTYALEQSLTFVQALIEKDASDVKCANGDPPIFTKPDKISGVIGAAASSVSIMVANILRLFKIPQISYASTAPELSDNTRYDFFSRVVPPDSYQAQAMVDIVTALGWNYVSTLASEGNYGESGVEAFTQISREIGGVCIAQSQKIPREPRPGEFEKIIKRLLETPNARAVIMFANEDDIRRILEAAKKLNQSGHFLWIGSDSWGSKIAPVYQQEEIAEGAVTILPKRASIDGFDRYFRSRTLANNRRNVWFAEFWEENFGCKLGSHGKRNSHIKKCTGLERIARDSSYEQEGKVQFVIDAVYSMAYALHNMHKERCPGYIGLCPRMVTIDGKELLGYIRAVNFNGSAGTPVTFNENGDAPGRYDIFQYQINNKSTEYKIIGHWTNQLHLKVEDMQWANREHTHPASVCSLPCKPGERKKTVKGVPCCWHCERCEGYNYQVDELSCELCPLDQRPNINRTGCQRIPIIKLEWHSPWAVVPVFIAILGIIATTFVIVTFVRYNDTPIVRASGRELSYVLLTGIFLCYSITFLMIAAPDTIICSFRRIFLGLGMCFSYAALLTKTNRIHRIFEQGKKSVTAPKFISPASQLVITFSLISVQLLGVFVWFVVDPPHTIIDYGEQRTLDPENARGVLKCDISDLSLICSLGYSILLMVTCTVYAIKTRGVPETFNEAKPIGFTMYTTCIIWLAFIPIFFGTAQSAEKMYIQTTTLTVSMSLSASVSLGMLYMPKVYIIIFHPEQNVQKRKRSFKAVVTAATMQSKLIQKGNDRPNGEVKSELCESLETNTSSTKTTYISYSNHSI
row,Structure (SMILES),z-score
1,O=C(Oc1ccc(Cl)c2cccnc12)c1cccc([N+](=O)[O-])c1,0.0891
2,COc1ccccc1-c1nc2cc3ccccc3cc2nc1-c1ccccc1OC,-0.377
3,CCOC(=O)c1cccc(NC(=O)/C(=C\c2ccccc2)NC(=O)c2ccccc2Cl)c1,-0.208
4,Cn1nnnc1SCc1nnc(-c2ccc(F)cc2)o1,-0.226
5,CCc1ccc(NC(=O)COn2nnc3ccc(S(=O)(=O)N(C)C)cc32)cc1,-0.27
6,CC(=O)/C=C\c1cn(-c2ncc(C(F)(F)F)cc2Cl)c2ccccc12,-0.119
7,O=C(O)CCCC(=O)Nc1ccc(Br)cc1,0.0741
8,Nc1nnc(C(=O)c2ccccc2N)s1,4.29 (active)
9,CCn1c(=O)n(Cc2ccco2)c(=N)c2c3c(sc21)COC(C)(C)C3,-0.025
10,CCCCN(CCCC)CC(O)CN(c1cc([N+](=O)[O-])ccc1OC)S(=O)(=O)c1ccccc1 (stereo not drawn),0.91
11,Fc1ccc(-c2nnc3ccc(N4CCc5ccccc5C4)nn23)cc1,2.89
12,O=C(O)CCC(=O)N1N=C(c2c(-c3ccccc3)c3cc(Cl)ccc3[nH]c2=O)CC1c1ccco1 (stereo not drawn),-0.219
13,CSc1ccc(CCNC(=O)CSc2ccsc2[N+](=O)[O-])cc1,-0.173
14,Cc1cccc(NC(=S)NN(Cc2ccccc2)c2ccccc2)c1C,-0.141
15,CCn1c(-c2cc(-c3cccc(OC)c3)nc3ccccc23)n[nH]c1=S,1.92
16,CCOC(=O)CS(=O)(=O)c1ccc(C(F)(F)F)cn1,-0.0154
17,Clc1ccccc1-c1ccc(/C=N/n2cnnc2)o1,0.334
18,CC(=O)c1ccc(OCC(O)CN2C(C)CCCC2C)cc1 (stereo not drawn),-0.288
19,COc1ccc(CNC(=O)c2c(C)nc3ccccn23)cc1,-0.0334
20,CC(C)NC(=S)N/N=C/c1cc(Br)ccc1O,6.43 (active)

row,Structure (SMILES),z-score
1,COc1cc(OC)cc(C(=O)N[C@H](C(=O)N2CCc3ccccc32)C(C)C)c1,-0.177
2,COc1ccc(C2SCC(=O)N2CC23CC4CC(CC(C4)C2)C3)cc1 (stereo not drawn),-0.23
3,O=C(NNS(=O)(=O)c1ccccc1F)c1cccc(S(=O)(=O)N2CCOCC2)c1,10.4 (active)
4,Cc1cc(SCC(=O)c2cc(C)n(C)c2C)nc2ccccc12,-0.0351
5,CCC1CCCCN1C(=O)CSc1nnc(-c2ccc(Cl)cc2)o1 (stereo not drawn),-0.41
6,COc1cc(CNc2nc(C)c([N+](=O)[O-])c(C)c2C#N)cc(OC)c1,-0.18
7,CCC(C)(C)NC(=O)C(c1ccc(F)cc1)N(Cc1ccco1)C(=O)c1cnccn1 (stereo not drawn),3.05 (active)
8,O=C(CCn1nc(-c2ccccc2)c2ccccc2c1=O)NCC1CCCO1 (stereo not drawn),-0.116
9,CCn1c(SCC(=O)Nc2ccc(N3CCOCC3)c(Cl)c2)nnc1-c1ccc(N)cc1,2.78
10,Cn1c(=O)c2c(nc(CN3CCc4ccccc4C3)n2Cc2ccccc2)n(C)c1=O,-0.932
11,CCOc1ccc(N(CC(=O)NN=C2CCN(C)CC2)S(C)(=O)=O)cc1,-0.0704
12,COc1ccc(C(=O)NC(=S)N2CCCCC2)cc1,3.44 (active)
13,CCCOc1ccc(N2C(=O)CC(N3CCN(c4nc5ccccc5s4)CC3)C2=O)cc1 (stereo not drawn),0.835
14,FC(F)Oc1ccc(NC(=S)NCc2ccccc2)cc1Cl,0.178
15,CCCCSc1nc(O)c(Cc2ccccc2)c(=O)[nH]1,0.379
16,O=C(OCc1ccc([N+](=O)[O-])cc1)C1CCN(S(=O)(=O)c2ccccc2)CC1,-0.136
17,CCN(C(=O)CSc1cc(-c2ccccc2)c2ccc(OC)cc2n1)C1CCS(=O)(=O)C1 (stereo not drawn),-0.108
18,O=[N+]([O-])c1cccnc1N1CCC(c2cc(-c3cccc(C(F)(F)F)c3)n[nH]2)CC1,-0.378
19,CCOC(=O)c1ccccc1N1C(=O)CSC1=S,-0.0781
20,Cc1ccc(S(=O)(=O)c2c(C)cc(C)nc2Cl)cc1,-0.0793

row,Structure (SMILES),z-score
1,CCOC(=O)c1cc(-c2ccc(Cl)cc2)nc2c1c(C)nn2CCC#N,3.13 (active)
2,CCOc1ccc(NC(=O)Nc2cccs2)cc1,2.37
3,CCOC(=O)C(CC)Sc1nnc2c3cc(C)ccc3n(C)c2n1 (stereo not drawn),-0.798
4,NC(=O)C(c1ncc(C(F)(F)F)cc1Cl)c1c(Cl)cccc1Cl (stereo not drawn),-0.197
5,C=CCNC(=O)NC(=O)COC(=O)CCCSc1nc2ccccc2[nH]1,-0.828
6,Nc1nc2c(F)cccc2s1,-0.0918
7,CCN(CC)CCNC(=O)c1cc2c(=O)n(C)c3ccccc3c2n1C,1.25
8,Cn1c(-c2sc3ccccc3c2Cl)n[nH]c1=S,13.3 (active)
9,O=C(NNC(=O)C1CC1c1ccccc1)Nc1cccc(Cl)c1 (stereo not drawn),-0.494
10,COc1ccc(Cn2c(=S)[nH]c3ccsc3c2=O)cc1,3.86 (active)
11,Cc1ccc2c(c1)c1c(n2CC(O)CNC(C)(C)C)CCCC1 (stereo not drawn),2.4
12,Cc1ccc(C(=O)NC(=S)Nc2ccccc2N2CCCC2)cc1[N+](=O)[O-],0.134
13,Cc1ccccc1CN1C2=NCCCN2c2ccccc21,3.26 (active)
14,O=C(CSc1nc2c(cnn2-c2ccc(F)cc2)c(=O)[nH]1)N1CCOCC1,0.476
15,COc1cc(-n2c(C)nc3cc(C(=O)NCCN4CCOCC4)ccc32)cc(OC)c1OC,-0.57
16,Cc1ccc(Cc2cnc(NC(=O)c3ccco3)s2)cc1,-0.555
17,O=C1NCCCC1C(=O)N/N=C/c1ccccc1 (stereo not drawn),0.00752
18,COc1ccc(Cl)cc1NC(=O)CS(=O)(=O)c1cccc2nsnc12,0.107

# From PubChem BioAssay AID488969 (Vanderbilt High Throughput Screening Facility, 2010)
